Measurements from PubChem BioAssay AID651610 (Broad Institute, 2012).
Screen size: about 360,000 compounds; about 3,900 (1.1%) were called active. The sample holds actives, similar compounds and a random draw of the others, so the mix is not that of the screen.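 Rule for the calls: active = mean replicate inhibition score of at least 50 and every replicate individually at or above 50; inconclusive = only one of the two criteria met; inactive = mean below 50 and not all replicates reaching 50.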

Assay: blockers of JRFL envelope-mediated fusion – HeLa-JRFL effector, CEM21 target cells, luciferase, primary screen (AID 651610);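 note: 0% = plate neutral controls and 100% = maraviroc near 300 nM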
Conditions: HeLa-JRFL Env/CEM21 cell fusion, stronger effect = higher value; at 16.7 µM unless noted

inhibition, inactive:
CN(CC(=O)NCc1cccnc1)S(=O)(=O)c1cc(Cl)ccc1Cl 2.11% [at 12.3 µM], O=C(O)C1CCN(C(=O)c2cc(F)cc3c2OCOC3)CC1 -1.42% [at 12.3 µM], CN1C(=O)c2cc(NC(=O)c3cnccn3)ccc2OC[C@@H]2O[C@H](CC(=O)O)CC[C@@H]21 -25.8%, C[C@H](CO)N1C[C@H](C)[C@H](CN(C)C(=O)Nc2ccc(C(F)(F)F)cc2)Oc2ccc(NC(=O)Nc3ccccc3)cc2C1=O 15.8%, C[C@@H]1CN([C@@H](C)CO)C(=O)c2cc(C#CC3CCCCC3)cnc2O[C@H]1CN(C)C(=O)Cc1ccccn1 -1.78%, CCCCC1(C(=O)OCC)NC(c2ccc(O)cc2)C2C(=O)N(c3ccccc3)C(=O)C21 (configuration not stated) 2.85% [at 12.3 µM], COc1ccc(-c2nnc(SCC(=O)c3ccc4c(c3)OCCO4)o2)cc1 22.9% [at 12.3 µM], COc1ccc(S(=O)(=O)Nc2cccc3c2O[C@H](CN(C)C(=O)NC(C)C)[C@H](C)CN([C@H](C)CO)C3=O)cc1 -9%, CC1CCN(C(=O)c2ccc3c(c2)NC(=O)CN3)CC1 1.27% [at 12.3 µM], CSCCC(NC(=O)c1ccccc1)C(=O)N1CCN(Cc2ccc(Cl)cc2)CC1 (configuration not stated) 11.5% [at 12.3 µM], CCn1c(SCC(=O)NC2CCCC2)nnc1-c1ccoc1C -2.28% [at 12.3 µM], O=C(Cc1ccc(-n2c(=O)c3sccc3n(Cc3ccc(F)cc3)c2=O)cc1)NCc1ccco1 0.234% [at 12.3 µM], C[C@@H]1CN([C@H](C)CO)C(=O)Cc2cc(NC(=O)Nc3ccc(F)cc3)ccc2O[C@@H]1CN(C)C(=O)Nc1ccc2c(c1)OCO2 8.43%, CC(C)C(C)NC(=O)COc1nc2ccccc2nc1N(C)C1CCCCC1 (configuration not stated) 17.4% [at 12.3 µM], CCCOc1cccc(C(=O)NCCCNC(=O)c2cccnc2)c1 11.1% [at 12.3 µM], CO[C@H]1CN(C)C(=O)c2cc(NC(=O)C3CCCC3)ccc2OC[C@@H](C)N(C(=O)CC2CC2)C[C@@H]1C -11.3%, CC1CCN(C(=O)c2cc3nc(C4CC4)cc(C(F)(F)F)n3n2)CC1 12.6% [at 12.3 µM], COC(=O)C1=C(C)N(Cc2ccccc2C(F)(F)F)C(=NCc2ccc(C(F)(F)F)cc2)NC1c1ccc(F)cc1 (configuration not stated) 5.73% [at 12.3 µM], O=C(NCC[C@@H]1CC[C@H](NC(=O)C2CC2)[C@H](CO)O1)c1cnccn1 1.75%, C[C@@H]1CCCCO[C@H](CN(C)S(=O)(=O)c2cn(C)cn2)[C@H](C)CN([C@@H](C)CO)C(=O)c2cc(NC(=O)Nc3ccc(C(F)(F)F)cc3)ccc2O1 -4.59%, COc1ccc(Nc2nc(NCc3ccco3)nc(N/N=C/c3ccccc3Cl)n2)cc1 -11.9% [at 12.3 µM], CCOC(=O)[C@]12CCC=C1N(Cc1ccco1)C(=O)[C@H](CC(=O)NCc1cccc(C(F)(F)F)c1)C2 18.4% [at 12.3 µM], NCC[C@@H]1CC[C@@H](NC(=O)C2CCCC2)[C@H](CO)O1 -16.5%, COc1ccc(NCCc2ccccn2)cc1 -6.27% [at 12.3 µM], CCC(CC)COC(=O)C1=C(C)NC(=O)NC1c1ccc([N+](=O)[O-])cc1 (configuration not stated) 29.9% [at 12.3 µM], C[C@@H]1CCCCO[C@@H](CN(C)CC2CC2)[C@H](C)CN([C@H](C)CO)C(=O)c2cc(NC(=O)C3CCCCC3)ccc2O1 -2.41%, C[C@@H]1CN([C@H](C)CO)S(=O)(=O)c2ccc(-c3ccccc3)cc2O[C@H]1CN(C)C(=O)C1CCC1 19.5%, COc1ccc(S(=O)(=O)N2CCOCC2)cc1NC(=O)COc1ccccc1 -4.29% [at 12.3 µM], c1ccc(CNc2ncnc3[nH]ncc23)cc1 27.4% [at 12.3 µM], C[C@@H]1CN([C@H](C)CO)S(=O)(=O)c2ccc(C#C[C@@H](C)O)cc2O[C@H]1CN(C)C(=O)C1CCCCC1 -6.31%, CCCCn1nc(C(=O)Nc2ccc(S(=O)(=O)Nc3ncccn3)cc2)c2ccccc2c1=O 3.69% [at 12.3 µM], CC1CCN(C(=O)c2cccc(S(=O)(=O)N3CCCc4ccccc43)c2)CC1 39.9% [at 12.3 µM], CCOC(=O)C1=CC[C@@H](c2ccccc2)N(S(=O)(=O)c2ccc(C)cc2)[C@H]1c1ccc(CC)cc1 44.3% [at 12.3 µM], C[C@H]1CCCCO[C@@H](CN(C)C(=O)Cc2ccccc2)[C@@H](C)CN([C@@H](C)CO)C(=O)c2cc(NC(=O)c3ccccc3)ccc2O1 -43.3%, O=C(C[C@H]1C[C@H]2c3cc(NC(=O)Nc4ccc(C(F)(F)F)cc4)ccc3O[C@H]2[C@@H](CO)O1)NCCc1ccccc1 6.45%, C[C@@H]1CN([C@H](C)CO)C(=O)Cc2cc(NC(=O)c3ccncc3)ccc2O[C@H]1CN(C)Cc1ccc(-c2ccccc2)cc1 18.5%, O=C(C[C@H]1C=C[C@@H](NS(=O)(=O)c2ccc(F)cc2)[C@@H](CO)O1)NC1CCC1 11.3%, COc1cccc(-c2nc(CS(=O)(=O)CC(=O)NCCc3ccc(OC)c(OC)c3)c(C)o2)c1 28.2% [at 12.3 µM], O=c1c2c3c(sc2n(CCN2CCCC2)c(=O)n1Cc1ccccc1)CCCCC3 46.8% [at 12.3 µM], CN1CCN(C(=O)C[C@@H]2C[C@@H]3c4cc(NC(=O)c5ccc6c(c5)OCO6)ccc4O[C@@H]3[C@H](CO)O2)CC1 2.49%, CN(C)C(=O)c1cccc(-c2cnc3c(NC=O)cc(-c4ccc(C(=O)N5CCOCC5)cc4)cn23)c1 -15.1% [at 12.3 µM], COc1ccccc1CC1(C)C(=O)Nc2ccc(OC(F)(F)F)cc21 (configuration not stated) 5.2% [at 12.3 µM], COCC#Cc1ccc2c(c1)O[C@H](CN(C)C(=O)C1CCOCC1)[C@@H](C)CN([C@@H](C)CO)S2(=O)=O -8.26%, CCc1ccc(CN(C)Cc2nc(Cc3ccccc3)no2)nc1 9.8% [at 12.3 µM], C[C@@H]1CN([C@H](C)CO)C(=O)c2cccc(NC(=O)Nc3cccc4ccccc34)c2O[C@@H]1CN(C)C(=O)Nc1cccc2ccccc12 -85%, O=C(C[C@H]1CC[C@@H]2NC[C@H](O)COC[C@H]2O1)NCCN1CCCCC1 18.8%, COc1ccc(C(CNC(=O)c2cccc(NS(=O)(=O)c3ccc(C)c(F)c3)c2)N2CCCC2)cc1 (configuration not stated) -23.5% [at 12.3 µM], COc1ccc(S(=O)(=O)N(C)C[C@@H]2Oc3ccc(NC(=O)Nc4c(C)noc4C)cc3C(=O)N([C@H](C)CO)C[C@@H]2C)cc1 -131% [at 12.3 µM], COc1ccccc1C(=O)NC(CCSC)C(=O)N1CCN(C(C)=O)CC1 (configuration not stated) -8.21% [at 12.3 µM], CC(C)CC#Cc1ccc2c(c1)O[C@H](CN(C)Cc1ccncc1)[C@H](C)CN([C@H](C)CO)S2(=O)=O 12.7%, COCC(=O)N(C)C[C@H]1Oc2ncc(-c3ccc(C)cc3)cc2C(=O)N([C@@H](C)CO)C[C@@H]1C -0.608%, CCc1cnc(N2[C@H](C#N)[C@H](c3ccc(C4=CCCC4)cc3)[C@@H]2CO)s1 1.6%, C/C=C/c1cnc2c(c1)C(=O)N([C@@H](C)CO)C[C@@H](C)[C@H](CN(C)C(=O)c1cnccn1)O2 4.56%, [N-]=[N+]=Nc1ccccc1C[C@@]1(C(=O)NCc2ccccc2)N=C(c2ccc(OCCCO)cc2)O[C@@H]1c1ccccc1 42.5%, C[C@H](CO)N1C[C@H](C)[C@@H](CN(C)S(=O)(=O)c2ccccc2)Oc2c(NC(=O)c3ccc(-c4nccs4)cc3)cccc2C1=O -55.7%

inhibition, active:
CN(Cc1c(F)cccc1Cl)C(=O)COC(=O)Cn1cnc2ccccc2c1=O 63.4% [at 12.3 µM], COc1ccc(CCNC(=O)C2CCCN(Cc3nc(-c4cccc(Cl)c4)oc3C)C2)cc1OC (configuration not stated) 81.2% [at 12.3 µM], COc1ccccc1C(=O)NC(CCSC)C(=O)N1CCN(C/C=C/c2ccccc2)CC1 (configuration not stated) 75.2% [at 12.3 µM], CCc1ccc(OCC(=O)NCC(c2ccc(Cl)cc2)N2CCCCC2)cc1 (configuration not stated) 73.9% [at 12.3 µM], COc1cc(CNCc2ccc(OC)c3ccccc23)cc(OC)c1OC 99.1% [at 12.3 µM], CCCCCCCCN1C(=O)[C@@H](CC(=O)NCc2ccccc2)C[C@@]2(C(=O)OC)C1=C[C@H](C(C)(C)C)O[C@@H]2C 64.7% [at 12.3 µM], NC(=S)NN=Cc1ccc(OC(=O)COc2cc(Cl)c(Cl)cc2Cl)cn1 74.3% [at 12.3 µM], CC(C)CN(CC(C)C)CC(O)CN(c1ccccc1)S(=O)(=O)c1ccccc1[N+](=O)[O-] (configuration not stated) 65.4% [at 12.3 µM], CCSc1nc(-c2ccc(OC)cc2)cc(-c2ccc(OC)cc2)c1C#N 66% [at 12.3 µM], Cc1cc(C)c(CN2CCN(C(=O)Cn3ccc(NC(=O)OCc4ccccc4)nc3=O)CC2)c(C)c1 72.2% [at 12.3 µM], O=C(Nc1ccc(N2CCN(C(=O)c3ccccc3)CC2)c(Cl)c1)c1cccnc1 86.4% [at 12.3 µM], COc1cccc(CNCCc2c[nH]c3ccccc23)c1OCc1ccccc1F 79.1% [at 12.3 µM], O=C(COC(=O)c1ncc(Cl)c(Cl)c1Cl)NCc1cccs1 80.8% [at 12.3 µM], Cc1c(C(=O)Nc2cccc(S(=O)(=O)N3CCOCC3)c2)oc2ccccc12 60.5% [at 12.3 µM], COc1ccc2c3c([nH]c2c1)[C@H](CO)N(C(=O)Nc1cccc(F)c1)CC31CCN(S(=O)(=O)c2ccccc2)CC1 92.2%, O=C(C[C@@H]1C[C@H]2c3cc(NS(=O)(=O)c4ccc(F)cc4)ccc3O[C@H]2[C@@H](CO)O1)NCc1ccccc1F 56.4%, C[C@H](CO)N1C[C@H](C)[C@@H](CN(C)C(=O)Nc2cccc3ccccc23)OCCCC[C@H](C)Oc2ccc(N(C)C)cc2C1=O 67.4%
